Assay results: article PMC5540273 (PLoS ONE, 2017)
pKd: −log10 of the molar value.

Columns and labels:
AAK1 = conditions: concentration: 1 μM, replicates: in singlicate; n = 1
ABL1-nonphosphorylated = conditions: concentration: 1 μM, replicates: in singlicate; n = 1
ABL1-phosphorylated = conditions: concentration: 1 μM, replicates: in singlicate; n = 1
ABL2 = conditions: concentration: 1 μM, replicates: in singlicate; n = 1
ACVR1B = conditions: concentration: 1 μM, replicates: in singlicate; n = 1
ACVR1 = conditions: concentration: 1 μM, replicates: in singlicate; n = 1
ACVR2A = conditions: concentration: 1 μM, replicates: in singlicate; n = 1
p38-alpha = system: T1, p38-alpha
T1 construct: gene MAPK14

p38-beta = system: T2, p38-beta
T2 construct: gene MAPK11
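Throughout, for %Inh: KINOMEscan kinase panel screen.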
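Throughout, for pKd: kd values determined as follow-up on hits from a single-replicate KINOMEscan panel screen.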

## Nc1ncnc2[nH]c(-c3ccccc3)nc12 [AH5015]
AAK1
  %Inh: 0%
ABL1-nonphosphorylated
  %Inh: 7%
ABL1-phosphorylated
  %Inh: 44%
ABL2
  %Inh: 19%
ACVR1B
  %Inh: 0%
ACVR1
  %Inh: 37%
ACVR2A
  %Inh: 7%

## Cc1cccc(-c2nc(-c3ccc(S(C)(=O)=O)cc3)sc2-c2ccnc(NCCc3ccccc3)c2)c1
p38-alpha
  pKd: 5.72
AAK1
  %Inh: 12%
ABL1-nonphosphorylated
  %Inh: 90.7%
ABL1-phosphorylated
  %Inh: 21%
ABL2
  %Inh: 0%
ACVR1B
  %Inh: 8%
ACVR1
  %Inh: 0%
ACVR2A
  %Inh: 0%

## Cl.c1ccc(-c2n[nH]cc2-c2ccnc(-c3ccc(CN4CCOCC4)cc3)c2)nc1 [GW776245]
AAK1
  %Inh: 25%
ABL1-nonphosphorylated
  %Inh: 62%
ABL1-phosphorylated
  %Inh: 61%
ABL2
  %Inh: 0%
ACVR1B
  %Inh: 80%
ACVR1
  %Inh: 7%
ACVR2A
  %Inh: 11%

## NC(=O)c1nnc2ccccc2c1N
AAK1
  %Inh: 35%
ABL1-nonphosphorylated
  %Inh: 25%
ABL1-phosphorylated
  %Inh: 6%
ABL2
  %Inh: 65%
ACVR1B
  %Inh: 0%
ACVR1
  %Inh: 0%
ACVR2A
  %Inh: 22%

## CN(C)CCN(C)C(=O)c1cc(-c2ccncc2)c(-c2ccc(Cl)c(O)c2)o1.Cl.Cl [SB-710397]
p38-alpha
  pKd: 6.13
AAK1
  %Inh: 6%
ABL1-nonphosphorylated
  %Inh: 2%
ABL1-phosphorylated
  %Inh: 6%
ABL2
  %Inh: 17%
ACVR1B
  %Inh: 0%
ACVR1
  %Inh: 0%
ACVR2A
  %Inh: 0%

## Cc1c(O)cccc1Nc1ccnc2ccc(C(F)(F)F)cc12.Cl [GW466413]
AAK1
  %Inh: 0%
ABL1-nonphosphorylated
  %Inh: 42%
ABL1-phosphorylated
  %Inh: 70%
ABL2
  %Inh: 43%
ACVR1B
  %Inh: 0%
ACVR1
  %Inh: 73%
ACVR2A
  %Inh: 13%

## O=C(Nc1n[nH]c2nc(-c3nccs3)c(Br)cc12)C1CCCC1 [SB-742609]
AAK1
  %Inh: 15%
ABL1-nonphosphorylated
  %Inh: 7%
ABL1-phosphorylated
  %Inh: 1%
ABL2
  %Inh: 25%
ACVR1B
  %Inh: 0%
ACVR1
  %Inh: 7%
ACVR2A
  %Inh: 0%

## Cc1csc(-c2nc(Nc3ccncc3)c3ccccc3n2)n1 [GW869640]
AAK1
  %Inh: 31%
ABL1-nonphosphorylated
  %Inh: 31%
ABL1-phosphorylated
  %Inh: 15%
ABL2
  %Inh: 7%
ACVR1B
  %Inh: 94.7%
ACVR1
  %Inh: 0%
ACVR2A
  %Inh: 3%

## O=C1NC(=O)C(N2CCc3ccccc32)=C1c1ccccc1Cl [SB-373598]
AAK1
  %Inh: 7%
ABL1-nonphosphorylated
  %Inh: 12%
ABL1-phosphorylated
  %Inh: 97.7%
ABL2
  %Inh: 15%
ACVR1B
  %Inh: 35%
ACVR1
  %Inh: 27%
ACVR2A
  %Inh: 25%

## CCn1c(-c2ccccn2)nc2cnccc21 [SB-736398]
AAK1
  %Inh: 0%
ABL1-nonphosphorylated
  %Inh: 0%
ABL1-phosphorylated
  %Inh: 4%
ABL2
  %Inh: 0%
ACVR1B
  %Inh: 0%
ACVR1
  %Inh: 18%
ACVR2A
  %Inh: 0%

## Cc1ccccc1-n1cnc2c(N)ncnc21 [SKF-97510]
AAK1
  %Inh: 1%
ABL1-nonphosphorylated
  %Inh: 100%
ABL1-phosphorylated
  %Inh: 3%
ABL2
  %Inh: 0%
ACVR1B
  %Inh: 0%
ACVR1
  %Inh: 10%
ACVR2A
  %Inh: 0%

## Fc1cc(Cl)ccc1Nc1ccnc2cc(-c3ccc(CN4CCCCC4)o3)ccc12 [GW560116]
AAK1
  %Inh: 1%
ABL1-nonphosphorylated
  %Inh: 47%
ABL1-phosphorylated
  %Inh: 49%
ABL2
  %Inh: 14%
ACVR1B
  %Inh: 0%
ACVR1
  %Inh: 5%
ACVR2A
  %Inh: 0%

## O=C(Nc1ccccc1)Nc1cccc(Oc2ccc3nccn3n2)c1
AAK1
  %Inh: 0%
ABL1-nonphosphorylated
  %Inh: 89%
ABL1-phosphorylated
  %Inh: 6%
ABL2
  %Inh: 31%
ACVR1B
  %Inh: 0%
ACVR1
  %Inh: 0%
ACVR2A
  %Inh: 0%

## CS(=O)(=O)c1ccc(-c2c(-c3ncn[nH]3)sc(N3CCOCC3)c2C#N)cc1
AAK1
  %Inh: 18%
ABL1-nonphosphorylated
  %Inh: 30%
ABL1-phosphorylated
  %Inh: 13%
ABL2
  %Inh: 7%
ACVR1B
  %Inh: 14%
ACVR1
  %Inh: 0%
ACVR2A
  %Inh: 0%

## Cc1cc(-c2ccc3c(c2)CC[C@@H](N[C@@H](C)c2ccccc2)C3)cnc1N.Cl [GW412617]
AAK1
  %Inh: 100%
ABL1-nonphosphorylated
  %Inh: 8%
ABL1-phosphorylated
  %Inh: 9%
ABL2
  %Inh: 6%
ACVR1B
  %Inh: 0%
ACVR1
  %Inh: 34%
ACVR2A
  %Inh: 0%

## COc1cccc(-c2cc(-c3c[nH]nc3-c3ccccn3)ccn2)c1 [GW680338]
AAK1
  %Inh: 4%
ABL1-nonphosphorylated
  %Inh: 0%
ABL1-phosphorylated
  %Inh: 3%
ABL2
  %Inh: 0%
ACVR1B
  %Inh: 50%
ACVR1
  %Inh: 24%
ACVR2A
  %Inh: 9%

## Nc1nc(-c2nccs2)c(-c2ccnc3ccccc23)s1 [GW693542]
AAK1
  %Inh: 8%
ABL1-nonphosphorylated
  %Inh: 0%
ABL1-phosphorylated
  %Inh: 6%
ABL2
  %Inh: 15%
ACVR1B
  %Inh: 14%
ACVR1
  %Inh: 10%
ACVR2A
  %Inh: 0%

## Cc1cc(NCC(c2ccccc2)c2ccccc2)nc(NCc2ccc(C(F)(F)F)cc2)n1 [GW497681]
AAK1
  %Inh: 0%
ABL1-nonphosphorylated
  %Inh: 0%
ABL1-phosphorylated
  %Inh: 0%
ABL2
  %Inh: 0%
ACVR1B
  %Inh: 0%
ACVR1
  %Inh: 0%
ACVR2A
  %Inh: 0%

## COc1ccccc1CNC(=O)c1cc(C(=O)c2ccccc2C)c[nH]1 [GSK364507]
p38-alpha
  pKd: 6.57
AAK1
  %Inh: 2%
ABL1-nonphosphorylated
  %Inh: 0%
ABL1-phosphorylated
  %Inh: 0%
ABL2
  %Inh: 21%
ACVR1B
  %Inh: 0%
ACVR1
  %Inh: 0%
ACVR2A
  %Inh: 0%

## COc1cc2nccc(Nc3ccc(NC(=O)c4ccc(C)cc4)c(O)c3)c2cc1OC.Cl [GW440132]
AAK1
  %Inh: 12%
ABL1-nonphosphorylated
  %Inh: 28%
ABL1-phosphorylated
  %Inh: 0%
ABL2
  %Inh: 16%
ACVR1B
  %Inh: 13%
ACVR1
  %Inh: 0%
ACVR2A
  %Inh: 0%

## Cn1cncc1-c1ccc2ncnc(Nc3ccc(OCc4ccccc4)cc3)c2c1 [GW320571]
AAK1
  %Inh: 2%
ABL1-nonphosphorylated
  %Inh: 0%
ABL1-phosphorylated
  %Inh: 10%
ABL2
  %Inh: 10%
ACVR1B
  %Inh: 2%
ACVR1
  %Inh: 22%
ACVR2A
  %Inh: 16%

## COc1cccc(NC(=O)NC2CCN(c3ccnc(Nc4ccc(F)cc4)n3)C2)c1 (stereo not drawn) [GSK1379721]
AAK1
  %Inh: 5%
ABL1-nonphosphorylated
  %Inh: 0%
ABL1-phosphorylated
  %Inh: 0%
ABL2
  %Inh: 0%
ACVR1B
  %Inh: 0%
ACVR1
  %Inh: 0%
ACVR2A
  %Inh: 100%

## Fc1cc(Cl)ccc1Nc1ccnc2cc(I)ccc12 [GW551191]
AAK1
  %Inh: 11%
ABL1-nonphosphorylated
  %Inh: 22%
ABL1-phosphorylated
  %Inh: 26%
ABL2
  %Inh: 29%
ACVR1B
  %Inh: 0%
ACVR1
  %Inh: 54%
ACVR2A
  %Inh: 0%

## COC(=O)c1c(-c2ccccc2)c2cc(C(=O)O)ccc2c(=O)n1Cc1ccccc1
AAK1
  %Inh: 3%
ABL1-nonphosphorylated
  %Inh: 77%
ABL1-phosphorylated
  %Inh: 7%
ABL2
  %Inh: 7%
ACVR1B
  %Inh: 9%
ACVR1
  %Inh: 0%
ACVR2A
  %Inh: 36%

## CC(=O)Nc1nc2cnc(Nc3cc(NC(=O)c4cccc(CCC#N)c4)ccc3C)nc2s1
AAK1
  %Inh: 6%
ABL1-nonphosphorylated
  %Inh: 94.8%
ABL1-phosphorylated
  %Inh: 29%
ABL2
  %Inh: 29%
ACVR1B
  %Inh: 0%
ACVR1
  %Inh: 0%
ACVR2A
  %Inh: 0%

## Cc1cccc(-c2nc(Nc3ccc4[nH]ncc4c3)c3ccccc3n2)n1 [GW857175]
AAK1
  %Inh: 0%
ABL1-nonphosphorylated
  %Inh: 19%
ABL1-phosphorylated
  %Inh: 14%
ABL2
  %Inh: 3%
ACVR1B
  %Inh: 100%
ACVR1
  %Inh: 0%
ACVR2A
  %Inh: 0%

## Cc1ccc(NC(=O)Nc2cccc(Cl)c2)cc1-c1ccc(C(=O)Nc2ccncc2)cc1 [GSK1398468]
AAK1
  %Inh: 37%
ABL1-nonphosphorylated
  %Inh: 0%
ABL1-phosphorylated
  %Inh: 1%
ABL2
  %Inh: 17%
ACVR1B
  %Inh: 0%
ACVR1
  %Inh: 0%
ACVR2A
  %Inh: 0%

## Cl.Oc1ccc(-c2nc(-c3ccccc3)[nH]c2-c2ccncc2)cc1 [SB-428218]
AAK1
  %Inh: 7%
ABL1-nonphosphorylated
  %Inh: 72%
ABL1-phosphorylated
  %Inh: 56%
ABL2
  %Inh: 30%
ACVR1B
  %Inh: 0%
ACVR1
  %Inh: 7%
ACVR2A
  %Inh: 0%

## CCCc1ccc(S(=O)(=O)NC2CCN(c3ccnc(Nc4ccc(F)cc4)n3)C2)cc1 (stereo not drawn) [GSK1379715]
AAK1
  %Inh: 1%
ABL1-nonphosphorylated
  %Inh: 0%
ABL1-phosphorylated
  %Inh: 0%
ABL2
  %Inh: 6%
ACVR1B
  %Inh: 0%
ACVR1
  %Inh: 16%
ACVR2A
  %Inh: 0%

## COc1cc2ncnc(Nc3ccc4nc(-c5ccccc5)[nH]c4c3)c2cc1OC.Cl [GW282450]
AAK1
  %Inh: 6%
ABL1-nonphosphorylated
  %Inh: 0%
ABL1-phosphorylated
  %Inh: 0%
ABL2
  %Inh: 5%
ACVR1B
  %Inh: 0%
ACVR1
  %Inh: 0%
ACVR2A
  %Inh: 0%

## Cc1cccc(-c2cc(Nc3ccncc3)c3ccccc3n2)n1 [GSK223675]
ZAK
  pKd: < 5.00
AAK1
  %Inh: 12%
ABL1-nonphosphorylated
  %Inh: 0%
ABL1-phosphorylated
  %Inh: 0%
ABL2
  %Inh: 0%
ACVR1B
  %Inh: 88%
ACVR1
  %Inh: 0%
ACVR2A
  %Inh: 0%

## Cc1ccc(NC(=O)Nc2cc(C(C)(C)C)nn2-c2ccccc2)cc1 [GSK1014915]
p38-alpha
  pKd: 7.24
p38-beta
  pKd: 6.27
AAK1
  %Inh: 0%
ABL1-nonphosphorylated
  %Inh: 0%
ABL1-phosphorylated
  %Inh: 2%
ABL2
  %Inh: 14%
ACVR1B
  %Inh: 0%
ACVR1
  %Inh: 7%
ACVR2A
  %Inh: 6%

## CC(C)(C)c1ccc(C(=O)Nc2cn3cc(-c4cccnc4)ccc3n2)cc1
AAK1
  %Inh: 25%
ABL1-nonphosphorylated
  %Inh: 50%
ABL1-phosphorylated
  %Inh: 37%
ABL2
  %Inh: 20%
ACVR1B
  %Inh: 13%
ACVR1
  %Inh: 21%
ACVR2A
  %Inh: 0%

## C[C@@H]1CCCCN1c1cc(-c2ccc3c(N)n[nH]c3c2)nc(N)n1 [GSK2258759]
p38-alpha
  pKd: 5.68
AAK1
  %Inh: 43%
ABL1-nonphosphorylated
  %Inh: 0%
ABL1-phosphorylated
  %Inh: 0%
ABL2
  %Inh: 0%
ACVR1B
  %Inh: 0%
ACVR1
  %Inh: 24%
ACVR2A
  %Inh: 0%

## CN1C(=O)C(Nc2ccc(Cl)c(C(=O)O)c2)=C(c2ccc(Cl)cc2)C1=O [SB-404290]
AAK1
  %Inh: 100%
ABL1-nonphosphorylated
  %Inh: 21%
ABL1-phosphorylated
  %Inh: 0%
ABL2
  %Inh: 19%
ACVR1B
  %Inh: 4%
ACVR1
  %Inh: 12%
ACVR2A
  %Inh: 0%
